The source made the active and inactive calls. How the source made its calls: active means hit-call score of the fitted dose curve at least 0.9, where 1 is the maximum; inactive means score below 0.9.

The assay in a line: ATG_NFI_CIS: Attagene CIS-FACTORIAL HepG2 Assay for human Nuclear Factor I (NFI) (AID 2282989). Conditions: HepG2 cis-regulatory reporter, NFI response element transcription; actives raise or lower the signal. The procedure: ATG_CIS is a cell-based, multiplexed-readout assay that uses HepG2, a human liver cell line, with measurements taken at 24 hours after chemical dosing in a 24-well plate.ATG_NFI_CIS is one of 52 assay component(s) measured or calculated from the ATG_CIS assay. It is designed to make measurements of mRNA induction, a form of inducible reporter, as detected with fluorescence intensity signals by Reverse transcription polymerase chain reaction (RT-PCR) and Capillary electrophoresis technology.Data from the assay component ATG_NFI_CIS was analyzed into 1 assay endpoint. This assay endpoint, ATG_NFI_CIS, was analyzed with bidirectional fitting relative to DMSO as the negative control and baseline of activity. Using a type of inducible reporter, measures of mRNA for gain or loss-of-signal activity can be used to understand the reporter gene at the transcription factor-level as they relate to the gene NFIA. Furthermore, this assay endpoint can be referred to as a primary readout, because this assay has produced multiple assay endpoints where this one serves a reporter gene function. To generalize the intended target to other relatable targets, this assay endpoint is annotated to the dna binding intended target family, where the subfamily is nuclear factor I.
Human liver HepG2 cells are transiently transfected with multiple reporter transcription units (MRTUs) in 6-well plates using FuGene 6 reagent (Roche; 3 ml FuGene/1 mg DNA). The MRTU constructs are regulated by a cis-regulating element (promoter). […] A major difference between the CIS and TRANS system is that in CIS activities of endogenous TFs are measured, whereas the TRANS assay evaluates changes in activities of exogenous, chimeric NR-Gal4 proteins. […] At the end of 24 hour incubation, total RNA was isolated using TriZol reagent (Invitrogen). The isolated RNA is then reverse-transcribed using oligo(dT) primer and Mo-MLV reverse transcriptase (Invitrogen) with DNAse I (Ambion) treatment for 30 min. The one-tenth of the produced cDNA was amplified by PCR using Taq DNA polymerase (Invitrogen) and two reporter sequence-specific primers. The PCR products were fluorescently labeled by primer extension with 6-arboxyfluorescein (6-FAM) 5'-labeled reporter sequence-specific primer (2 min at 95 C, 20 s at 68 C and 10 min at 72 C) and these products were digested with 5U of HpaI (New England Biolabs) for 2h at 37 C. The fragments were purified using Qiaquick PCR columns (Qiagen), analyzed on an ABI 3130xL genetic analyzer (Applied Biosystems) with peak positions identified by using a set of X-rhodamine (ROX)-labeled MapMarker1000 molecular weight standards (BioVentures). The raw capillary electrophoresis data was processed using Attagraph software (Attagene).
Turning to `O=C(O)CCCCCCCCCC(=O)O`, the result was inactive.
With `NC(=O)NNC(N)=O`, the result was inactive.
On to `CC1(C)O[C@@H]2C[C@H]3[C@@H]4C[C@H](F)C5=CC(=O)CC[C@]5(C)[C@H]4[C@@H](O)C[C@]3(C)[C@]2(C(=O)CO)O1`, for which the outcome was inactive.
The result for `CC(CC=O)CCCC(C)(C)O` (stereo not given) reads “inactive”; that for `CCO[Si](CCCN=C=O)(OCC)OCC`, “inactive”.
With `Cc1cccc(N)n1`, the call was inactive.
As to `O=C1CCC(=O)N1Cl`, the compound was called inactive.
For `CCN(Cc1cccc(S(=O)(=O)O)c1)c1ccc(C(=C2C=CC(=[N+](CC)Cc3cccc(S(=O)(=O)[O-])c3)C=C2)c2ccccc2)cc1`, the result was inactive.
Take `CC(=O)Nc1nnc(S(N)(=O)=O)s1`: the compound was classed as inactive.
Regarding `CC(C)(C)c1n[nH]c(=O)n(N)c1=O`, the compound was called inactive.
As to `[Cl][Nd]([Cl])[Cl]`, the result was inactive.
Turning to `C=C[Si](C)(C)O[Si](C)(C)C=C`, the outcome was inactive.
As for `CC(C)c1ccc(C=O)cc1`, the call was inactive.
For `CC(C)CC(O)Cc1ccccc1` (stereo not given), the result was inactive.
The result for `C[Si](C)(C)O[Si](O)(O)O` reads “inactive”; that for `CCOC(=O)CC(C(C)=O)C(C)=O`, “inactive”; that for `C=C(C)c1cccc(C(C)(C)N=C=O)c1`, “inactive”.
With `NNC(=O)c1cccc(C(=O)NN)c1`, the result was inactive.
For `COCc1c(C(C)C)nc(C(C)C)c(/C=C/[C@@H](O)C[C@@H](O)CC(=O)O)c1-c1ccc(F)cc1`, the outcome was inactive.
Turning to `ON(Cc1ccccc1)Cc1ccccc1`, the compound was classed as inactive.
For `O=C(O)C(c1ccc(Cl)cc1)c1ccc(Cl)cc1`, the result was inactive.
Turning to `O=c1cc[nH]c(=S)[nH]1`, the outcome was inactive.
In the case of `OC1OCCOC1O` (stereo not given), the compound was called inactive.
The same measure for `CCCCCCC1(C)CCC(=O)O1` (stereo not given): “inactive”.
On to `CC1=NN(c2cc(S(=O)(=O)O)ccc2Cl)C(=O)C1N=Nc1ccccc1` (stereo not given), for which the result was inactive.
The same measure for `O=C(Nc1ccccc1SSc1ccccc1NC(=O)c1ccccc1)c1ccccc1`: “inactive”; for `C=C(C)[C@@H]1CCC2=CCC[C@@H](C)[C@]2(C)C1`: “inactive”.
Regarding `CCCCCCCCO[C@@H]1O[C@H](CO)[C@@H](O)[C@H](O)[C@H]1O`, the outcome was inactive.
The result for `O=C1CC2CC1C1CCCC21` (stereo not given) reads “inactive”; that for `CCCCCCCCCCCSCC(=O)O`, “inactive”.
For `Clc1nc2ccccc2s1`, the compound was called inactive.
As for `CCCCCCCCCCOS(=O)(=O)O`, the compound was called inactive.
Consider `CCCCCCOC(=O)C(C)CC` (stereo not given), for which the outcome was inactive.
`Cc1ccc(C2OC[C@@H]3OC(c4ccc(C)cc4)O[C@H]([C@H](O)CO)[C@@H]3O2)cc1` (stereo not given in full): the call was inactive.
The result for `C=CC(C)(C)C` reads “inactive”.
For `CC1=NC(C)OC1C` (stereo not given), the compound was classed as inactive.
On to `CCOC(=O)c1ccc(N(C)C)cc1`, for which the compound was called inactive.
The result for `C[C@]12CCC(=O)C=C1CC[C@@H]1[C@@H]2C(=O)C[C@@]2(C)[C@H]1CC[C@]2(O)C(=O)CO` reads “inactive”.
Regarding `O=c1[nH]c(=O)c2[nH]c(=O)[nH]c2[nH]1`, the outcome was inactive.
On to `CC(CC=O)c1ccccc1` (stereo not given), for which the result was inactive.

The values above are taken from PubChem BioAssay (EPA / NIEHS).
